Source: PubChem BioAssay (Sanford-Burnham Center for Chemical Genomics)
Hits are enriched below; roughly 3% of the tested compounds scored in any of these assays.
SENP8 block-1 = SENP8 protease inhibition; actives 1.2% (n = 330,000); inhibition, % at 10 µM; purified SENP8, Z-RLRGG-aminoluciferin cleavage, luminescence; AID 2540; in the data active means inhibition above about 50%
Target sequence (Q96LD8 whole entry, looked up): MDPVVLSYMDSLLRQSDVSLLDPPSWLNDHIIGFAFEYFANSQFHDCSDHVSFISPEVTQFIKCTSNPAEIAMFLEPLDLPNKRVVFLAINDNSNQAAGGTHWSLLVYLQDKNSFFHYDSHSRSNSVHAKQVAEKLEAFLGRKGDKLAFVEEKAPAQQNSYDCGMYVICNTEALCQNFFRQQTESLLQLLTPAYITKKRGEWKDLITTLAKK
TRAIL sens C8 = caspase-8 TRAIL sensitization. NB7+C8 cells + TRAIL, ATPlite viability luminescence. inhibition (viability loss, TRAIL sensitization), % at 10 µM. actives 1% (n = 360,000). AID 624354;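 active means compounds causing at least 50% loss of cell viability in the single-dose screen, relative to plate controls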
SENP6 inh = SENP6 protease inhibition. actives 1.8% (n = 330,000). AID 2599. Q9GZR1. Recombinant SENP6 catalytic domain, aminoluciferin luminescence. inhibition, % at 10 µM;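 active means inhibition above about 50% at the single tested dose, limit read from the data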;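 further: plate controls were DMSO wells with enzyme for no effect and DMSO wells lacking enzyme for full effect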
PPC-1+TRAIL kill = kills PPC-1 cancer cells in the presence of TRAIL | PPC-1 cells + TRAIL, ATPLite viability luminescence | AID 1443 | cell killing (% activity), % at 4 µM or 5 µM | actives 0.41% (n = 220,000);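 active means cell killing above 50% in the first pass at 4 µM, then a duplicate retest at 5 µM averaging 50% or more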;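 further: plate controls were cells with TRAIL plus DMSO for no effect and medium-only wells lacking cells for full effect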
SENP8 block-2 = SENP8 (human) protease inhibition; recombinant SENP8, Nedd8 substrate fluorescence; inhibition, % at 20 µM; actives 0.64% (n = 360,000); Q96LD8; AID 602440; in the data active means inhibition mostly above about 40%, no sharp cut-off; inactive means mostly below about 27%
SENP7 block = SENP7 protease inhibition | AID 434973 | Q9BQF6 | inhibition, % at 5 µM | recombinant SENP7, Z-RLRGG-aminoluciferin luminescence, 40 min | actives 1.5% (n = 330,000);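 active means inhibition above about 50% at the single test dose, limit read from the data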;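 further: plate controls were DMSO with enzyme for no effect and no enzyme buffer wells for full effect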
Target sequence (Q9BQF6 706-1050 limits assumed): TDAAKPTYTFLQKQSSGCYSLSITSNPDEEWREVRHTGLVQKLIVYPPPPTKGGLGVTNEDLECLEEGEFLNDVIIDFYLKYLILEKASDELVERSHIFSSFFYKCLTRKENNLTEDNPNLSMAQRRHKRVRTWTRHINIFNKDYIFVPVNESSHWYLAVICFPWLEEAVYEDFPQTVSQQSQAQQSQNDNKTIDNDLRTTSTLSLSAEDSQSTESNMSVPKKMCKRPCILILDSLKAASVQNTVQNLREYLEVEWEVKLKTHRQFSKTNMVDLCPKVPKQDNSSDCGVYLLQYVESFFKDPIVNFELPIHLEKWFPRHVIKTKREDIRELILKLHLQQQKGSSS
SENP8 conf = human SENP8 inhibition, confirmed; actives 40% (n = 6,200); inhibition, % at 12.5 µM; Recombinant SENP8, Z-RLRGG-aminoluciferin luminescence, 60 min; shares compounds with SENP7 block;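 active means mean inhibition across replicates above about 50%, limit read from the data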
SENP6 conf = confirmation of human SENP6 protease inhibitors; shares compounds with SENP7 block; recombinant SENP6, Z-RLRGG-aminoluciferin luminescence; inhibition, % at 12.5 µM; actives 58% (n = 6,200); AID 488915
SENP7 conf = confirmation of human SENP7 protease inhibitors | inhibition, % at 12.5 µM | actives 69% (n = 6,200) | shares compounds with SENP7 block | recombinant SENP7, Z-RLRGG-aminoluciferin luminescence, 40 min
Casp3 select = caspase-3 inhibition (SENP selectivity assay); inhibition, % at 12.5 µM; purified caspase-3, Z-DEVD-aminoluciferin luminescence, 60 min; actives 60% (n = 6,200); shares compounds with SENP7 block;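 active means mean inhibition above about 50%, limit read from the data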;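 further: plate controls were enzyme with DMSO for no effect and wells without caspase-3 for full effect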
SENP luc ctr = interferes with luciferase luminescence in SENP counter-screen. inhibition, % at 12.5 µM. Pre-incubated SENP8/Z-RLRGG-aminoluciferin, luciferase luminescence interference. actives 39% (n = 6,200). shares compounds with SENP7 block;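 active means mean inhibition above about 50% when retested at one dose, limit read from the data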;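 further: plate controls were DMSO wells with completed reaction for no effect and substrate without enzyme for full effect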
Numbers without * were called inactive.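 How the source made its calls, unless noted: active means mean inhibition above about 50% in the one-dose retest (limit read from the data); inactive means the rest.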

How did CN(N=Nc1cccc([N+](=O)[O-])c1)c1ccccc1 do in these assays?
SENP8 block-1: 39; TRAIL sens C8: 9; SENP6 inh: 51*; SENP8 block-2: 21; SENP7 block: 47; SENP8 conf: 43; SENP6 conf: 50*; SENP7 conf: 73*; Casp3 select: 39; SENP luc ctr: 26

Results for C[C@@H]1CN([C@@H](C)CO)C(=O)CCCn2nncc2CO[C@@H]1CN(C)S(=O)(=O)c1cccs1 ?
TRAIL sens C8: -2; SENP8 block-2: 10

Results for CNC(=O)c1ccc(-c2sc3nc(N4CCOCC4)c4c(c3c2N)CCCC4)o1 ?
SENP8 block-1: 5; TRAIL sens C8: -6; SENP6 inh: 55*; PPC-1+TRAIL kill: 11; SENP8 block-2: -251; SENP7 block: 35; SENP8 conf: 2; SENP6 conf: 8; SENP7 conf: 5; Casp3 select: 4; SENP luc ctr: -1

Results for Cc1cccc(NC(=O)c2ccc3c(Cl)c4c(nc3c2)CCCC4)n1 ?
SENP8 block-1: 9; TRAIL sens C8: 70*; SENP6 inh: 44; PPC-1+TRAIL kill: 36; SENP8 block-2: -3; SENP7 block: 87*; SENP8 conf: -2; SENP6 conf: 8; SENP7 conf: 10; Casp3 select: 21; SENP luc ctr: -4

Results for COc1ccc(C2NN=C(c3ccc(C)cc3)S2)cc1OC (stereo unspecified) ?
SENP8 block-1: 92*; TRAIL sens C8: 59*; SENP6 inh: 93*; PPC-1+TRAIL kill: 31; SENP8 block-2: -394; SENP7 block: 94*; SENP8 conf: 10; SENP6 conf: 22; SENP7 conf: 26; Casp3 select: 26; SENP luc ctr: 11

Results for COC(=O)c1sccc1NC(=O)Cc1ccc(Br)cc1 ?
SENP8 block-1: 40; TRAIL sens C8: 2; SENP6 inh: 59*; PPC-1+TRAIL kill: 18; SENP8 block-2: 11; SENP7 block: 21; SENP8 conf: 60*; SENP6 conf: 56*; SENP7 conf: 48; Casp3 select: 48; SENP luc ctr: 40

How did NS(=O)(=O)c1ccc(NC(=O)COC(=O)c2ccc(S(=O)(=O)N3CCOCC3)cc2)cc1 do in these assays?
SENP8 block-1: 7; TRAIL sens C8: -7; SENP6 inh: 0; SENP8 block-2: 4; SENP7 block: -8

Results for Clc1ccc(OCc2cc(-c3ccccc3)no2)c(Cl)c1 ?
SENP8 block-1: 82*; TRAIL sens C8: 44; SENP6 inh: 84*; PPC-1+TRAIL kill: 26; SENP8 block-2: 5; SENP7 block: 3; SENP8 conf: 10; SENP6 conf: 18; SENP7 conf: 18; Casp3 select: 49; SENP luc ctr: 1

What do the screens show for `COc1ccc(NC(=O)/C(C#N)=C/c2ccc(Br)o2)cc1`?
SENP8 block-1: -3; TRAIL sens C8: -8; SENP6 inh: -2; PPC-1+TRAIL kill: 6; SENP8 block-2: 27; SENP7 block: 66*; SENP8 conf: -8; SENP6 conf: -7; SENP7 conf: 4; Casp3 select: 4; SENP luc ctr: -3

What do the screens show for `O=C(COC(=O)c1ccccc1OCc1ccccc1Cl)NCC1CCCO1` (stereo unspecified)?
SENP8 block-1: -1; TRAIL sens C8: -3; SENP6 inh: -2; SENP8 block-2: 11; SENP7 block: 2

Results for NC(=O)C1CCN(CC(=O)Nc2ccc(S(=O)(=O)N3CCOCC3)cc2)CC1 ?
SENP8 block-1: 1; TRAIL sens C8: 2; SENP6 inh: -17; SENP8 block-2: 10; SENP7 block: -2

What do the screens show for `Cn1c(O)c(N=Nc2ccccc2)c2ccccc21`?
SENP8 block-1: -1; TRAIL sens C8: 0; SENP6 inh: 3; SENP8 block-2: 3; SENP7 block: 2

How did Cc1ccc(NC(=O)c2ccc3c(c2)OCO3)cc1Cl do in these assays?
SENP8 block-1: 40; TRAIL sens C8: 23; SENP6 inh: 69*; SENP8 block-2: 12; SENP7 block: 63*; SENP8 conf: 14; SENP6 conf: 50*; SENP7 conf: 88*; Casp3 select: 49; SENP luc ctr: 10

What do the screens show for `COc1ccc(C(=O)O/N=C(\N)c2ccncc2)cc1OC`?
SENP8 block-1: -5; TRAIL sens C8: 17; SENP6 inh: -6; PPC-1+TRAIL kill: 6; SENP8 block-2: 24; SENP7 block: 3

What do the screens show for `N#CCc1nc(C(c2ccccc2)c2ccccc2)no1`?
SENP8 block-1: 5; TRAIL sens C8: 14; SENP6 inh: -5; SENP8 block-2: -2; SENP7 block: 8

Results for COc1ccc(/C=C2\OC(=O)c3c(OC)cccc32)cc1OC ?
SENP8 block-1: 47; TRAIL sens C8: 13; SENP6 inh: 62*; PPC-1+TRAIL kill: -4; SENP8 block-2: -487; SENP7 block: 45; SENP8 conf: 3; SENP6 conf: 12; SENP7 conf: 84*; Casp3 select: 61*; SENP luc ctr: 14

What do the screens show for `NNC(=O)c1ccc2nc(-c3ccc(Br)cc3)cn2c1`?
SENP8 block-1: -7; TRAIL sens C8: 31; SENP6 inh: 2; PPC-1+TRAIL kill: 42; SENP8 block-2: -352; SENP7 block: -9

Results for COc1cccc(C(=O)O/N=C(\N)c2ccc(C)cc2)c1 ?
SENP8 block-1: 57*; TRAIL sens C8: 39; SENP6 inh: 73*; SENP8 block-2: 9; SENP7 block: 83*; SENP8 conf: 74*; SENP6 conf: 76*; SENP7 conf: 93*; Casp3 select: 79*; SENP luc ctr: 58*

What do the screens show for `Oc1c(C=Nc2cccnc2)sc2ccccc12`?
SENP8 block-1: 58*; TRAIL sens C8: 14; SENP6 inh: 78*; PPC-1+TRAIL kill: 27; SENP8 block-2: -195; SENP7 block: 13; SENP8 conf: 7; SENP6 conf: 73*; SENP7 conf: 95*; Casp3 select: 81*; SENP luc ctr: 75*
